Active and inactive are the calls of the source.

For the first test the following is noted: Ebola virus entry assay, ratio channel readout.
Turning to `O=C1CN(/N=C/c2ccc([N+](=O)[O-])o2)C(=O)N1`, the outcome was inactive. For `Nc1ccc(S(=O)(=O)c2ccc(N)cc2)cc1`, the outcome was inactive. Take `NS(=O)(=O)c1cc(Cl)c(Cl)c(S(N)(=O)=O)c1`: the result was inactive.

Turning to `C=C[C@H]1CN2CC[C@H]1C[C@H]2[C@H](O)c1ccnc2ccc(OC)cc12`, the result was inactive. Same read-out and setting: in the case of `NCC[C@H](O)C(=O)N[C@@H]1C[C@H](N)[C@@H](O[C@H]2O[C@H](CN)[C@@H](O)[C@H](O)[C@@H]2O)[C@H](O)[C@@H]1O[C@H]1O[C@H](CO)[C@@H](O)[C@H](N)[C@@H]1O` it was “inactive”; in that of `CCn1cc(C(=O)O)c(=O)c2cc(F)c(N3CCNC(C)C3)c(F)c21` (stereo not drawn), “inactive”; in that of `S=c1nc[nH]c2nc[nH]c12`, “inactive”. Take `CC1COc2c(N3CCN(C)CC3)c(F)cc3c(=O)c(C(=O)O)cn1c23` (stereo not drawn): the outcome was inactive. Still for that read-out and setting: in the case of `NC(N)=NC(=O)Cc1c(Cl)cccc1Cl` it was “inactive”. Turning to `CN1C(CSCC(F)(F)F)Nc2cc(Cl)c(S(N)(=O)=O)cc2S1(=O)=O` (stereo not drawn), the outcome was inactive. On the same count and under the same terms, in the case of `NC(=O)c1cnccn1` it was “inactive”; in that of `CCN(CC)C(=O)/C(C#N)=C/c1cc(O)c(O)c([N+](=O)[O-])c1`, “inactive”. As for `C[C@]1(O)CC[C@H]2[C@@H]3CCC4=CC(=O)CC[C@]4(C)[C@@]3(F)[C@@H](O)C[C@@]21C`, the outcome was inactive. For `CC(C)N(CCC(C(N)=O)(c1ccccc1)c1ccccn1)C(C)C` (stereo not drawn), the result was inactive. Still for that read-out and setting: in the case of `NS(=O)(=O)c1cc(C2(O)NC(=O)c3ccccc32)ccc1Cl` (stereo not drawn) it was “inactive”; in that of `COc1cc(C(=O)NS(=O)(=O)c2ccccc2C)ccc1Cc1cn(C)c2ccc(NC(=O)OC3CCCC3)cc12`, “inactive”. Turning to `CNCCCC12CCC(c3ccccc31)c1ccccc12`, the AC50 (in general, the concentration giving half of the maximal activity seen) is 3.17 µM (active). Turning to `CCS(=O)(=O)CCn1c([N+](=O)[O-])cnc1C`, the result was inactive. The same measure, in the same setting: to `COc1c(N2C[C@@H]3CCCN[C@@H]3C2)c(F)cc2c(=O)c(C(=O)O)cn(C3CC3)c12` belongs “inactive”; to `CN1C[C@H](C(=O)N[C@]2(C)O[C@@]3(O)[C@@H]4CCCN4C(=O)[C@H](Cc4ccccc4)N3C2=O)C=C2c3cccc4[nH]cc(c34)C[C@H]21`, “inactive”. With `COC(=O)C(c1ccccc1)C1CCCCN1` (stereo not drawn), the result was inactive.

For the next test the following is noted: Ebola virus entry assay, blue channel fluorescence.
Turning to `C#CCN[C@@H]1CCc2ccccc21`, the call was inactive. For the compound `CCc1cc(C(N)=S)ccn1`, the compound was called inactive. Still for that read-out and setting: in the case of `C=CCN1C[C@H](C(=O)N(CCCN(C)C)C(=O)NCC)C[C@@H]2c3cccc4[nH]cc(c34)C[C@H]21` it was “inactive”; in that of `CCC1(C)CC(=O)NC1=O` (stereo not drawn), “inactive”.

With `Clc1ccc2nsnc2c1NC1=NCCN1`, the call was inactive.

Regarding `C=CCC1([C@H](C)CCC)C(=O)NC(=O)NC1=O`, the call was inactive.

Consider `NCCCCCC(=O)O`, for which the result was inactive. On the same count and under the same terms, to `COCCCOc1ccnc(CS(=O)c2nc3ccccc3[nH]2)c1C` (stereo not drawn) belongs “inactive”. The same measure, in the same setting: in the case of `Nc1ncn([C@H]2C[C@H](O)[C@@H](CO)O2)c(=O)n1` it was “inactive”. For the compound `OCCOCCN1CCN(C2=Nc3ccccc3Sc3ccccc32)CC1`, the call was inactive. For the compound `NS(=O)(=O)c1cc2c(cc1C(F)(F)F)NC(Cc1ccccc1)NS2(=O)=O` (stereo not drawn), the outcome was inactive. As to `CC(NC(C)(C)C)C(=O)c1cccc(Cl)c1` (stereo not drawn), the outcome was inactive.

As for `CN=C(NC#N)NCCSCc1nc[nH]c1C`, the result was inactive. `C[C@](N)(Cc1ccc(O)cc1)C(=O)O`: the call was inactive. With `CN1C(C(=O)Nc2ccccn2)=C(O)c2ccccc2S1(=O)=O`, the result was inactive. The same measure, in the same setting: in the case of `Cc1nnc(SCC2=C(C(=O)O)N3C(=O)[C@@H](NC(=O)Cn4cnnn4)[C@H]3SC2)s1` it was “inactive”. In the case of `O=C1CN(/N=C/c2ccc([N+](=O)[O-])o2)C(=O)N1`, the result was inactive. Still for that read-out and setting: in the case of `Nc1ccc(S(=O)(=O)c2ccc(N)cc2)cc1` it was “inactive”. Take `C=C[C@H]1CN2CC[C@H]1C[C@H]2[C@H](O)c1ccnc2ccc(OC)cc12`: the AC50 was 25.1 µM (active). `NCC[C@H](O)C(=O)N[C@@H]1C[C@H](N)[C@@H](O[C@H]2O[C@H](CN)[C@@H](O)[C@H](O)[C@@H]2O)[C@H](O)[C@@H]1O[C@H]1O[C@H](CO)[C@@H](O)[C@H](N)[C@@H]1O`: the compound was called inactive. On the same count and under the same terms, to `CCn1cc(C(=O)O)c(=O)c2cc(F)c(N3CCNC(C)C3)c(F)c21` (stereo not drawn) belongs “inactive”; to `CC1COc2c(N3CCN(C)CC3)c(F)cc3c(=O)c(C(=O)O)cn1c23` (stereo not drawn), “inactive”; to `NC(N)=NC(=O)Cc1c(Cl)cccc1Cl`, “inactive”.

Consider `CN1C(CSCC(F)(F)F)Nc2cc(Cl)c(S(N)(=O)=O)cc2S1(=O)=O` (stereo not drawn), for which the compound was classed as inactive. As for `NC(=O)c1cnccn1`, the compound was classed as inactive. Regarding `CCN(CC)C(=O)/C(C#N)=C/c1cc(O)c(O)c([N+](=O)[O-])c1`, the result was inactive.

With `NS(=O)(=O)c1cc(C2(O)NC(=O)c3ccccc32)ccc1Cl` (stereo not drawn), the compound was classed as inactive.

Values taken from PubChem BioAssay (NCATS).
